FMDV inh: foot and mouth disease virus antiviral activity | hit rate 1.2% among 410,000 | AID 1159524 | FMDV antiviral cell-based qHTS | Potency, µM (highest dose often 57.9 µM), inactives show at the highest dose activity change, negative = inhibition, actives largely listed as inhibitors; calls by dose curve; tested in HEK293T cells; further: read-out not given here; potency means the concentration at half of the fitted maximal effect; on the % scale 0 is the no-effect control and ±100 the full control effect; nearly all actives have a fitted effect of over 45% in size
Sm TGR inh: S. mansoni TGR enzyme inhibition; AID 485364; Q962Y6; Potency, µM (series often up to 114 µM), without a hit: at the highest dose activity change, negative = inhibition, actives largely listed as inhibitors; purified TGR, DTNB reduction, TNB absorbance 405 nm; hit rate 3% among 360,000; active means well fitted inhibition curve with a large enough effect; inconclusive means small, poorly fitted or top-dose-only effect; inactive means no such curve, though single readings can be large or run the other way; further: potency means the concentration at half of the fitted maximal effect; on the % scale 0 is the no-effect control and ±100 the full control effect; nearly all actives have a fitted effect of over 60% in size
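TGR 20 nM + NADPH 100 uM (dispensed conc.), cpd preinc 15 min RT; start with NADPH (500 uM addition) then DTNB (15 mM addition). Kinetic TNB absorbance, 405 nm filter. Four-parameter Hill fit across titration.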
CHX counter: affects cycloheximide protein synthesis inhibition readout, counter-screen; cell reporter, cycloheximide protein synthesis inhibition counterscreen; max response, %; hit rate 12% among 300,000; AID 2314; in the data active means max response mostly above about 13%, no sharp cut-off; inactive means mostly below about 14%; further: read at 38.3 µM for the half of the compounds with a filed dose; 0% is about no effect
Shiga toxin inh: inhibitors of Shiga toxin in Vero cells; Vero cells, Shiga toxin protein synthesis inhibition reporter; inhibition, % at 38.7 µM; hit rate 9.2% among 290,000; in the data active means inhibition mostly above about 28%, no sharp cut-off; inactive means mostly below about 43%; further: 0% is about no effect
Starred values were filed as active, the others as inactive; ? = inconclusive; . = no result shown; + = active, no number. In the library only some 12% were active in any assay of this set; here they are far more common.

SMILES	FMDV inh	Sm TGR inh	CHX counter	Shiga toxin inh
CC(C)Sc1ncc(Cl)c(C(=O)Nc2ccc(S(=O)(=O)N3CCCCC3C)cc2)n1 (stereo not given)	-16%	-4%	.	.
O=c1sc(Nc2ccccc2)nc2ccsc12	10%	1%	80*	92*
O=C(Nc1cccc(S(=O)(=O)NCc2ccco2)c1)c1ccc(Cl)cc1	12%	.	.	.
COc1ccccc1OCCCOc1ccc([N+](=O)[O-])cc1Cl	-5%	11%	50*	126*
CC(C)c1ccc(NC(=O)COC(=O)CC2CCCC2)cc1	-3%	.	.	.
COc1ccc(-c2nnc(N(C)C(=O)c3cccnc3)s2)cc1	8%	-27%	27*	46
Cc1cccc(-n2ncc3c(Nc4ccc(Oc5ccc(Cl)cc5)cc4)ncnc32)c1	-13%	16%	.	.
O=C(Cc1ccccc1)NNC(=O)Nc1ccc(Cl)c(Cl)c1	9%	2%	-2	-12
CC(C)(C)Cc1nnc(NC(=O)c2ccco2)s1	33%	85%	32*	42*
Fc1ccccc1Nc1nc2ccccc2o1	-34%	11%	45*	97*
FC(F)(F)c1ccc(-c2nnc(-c3cccnc3)o2)cc1	26%	1%	-3	-6
CC(C)C[C@H](NC(=O)CN(C)C(=O)[C@H](Cc1ccccc1)NC(=O)[C@H](Cc1ccccc1)NC(=O)[C@H](CCC(N)=O)NC(=O)[C@H](CCC(N)=O)NC(=O)[C@@H]1CCCN1C(=O)[C@H](CCCCN)NC(=O)[C@@H]1CCCN1C(=O)[C@@H](N)CCCN=C(N)N)C(=O)N[C@@H](CCS(C)(=O)=O)C(N)=O	.	.	5	19
CCc1nnc(NS(=O)(=O)c2ccc(NS(=O)(=O)c3ccc(NC(C)=O)cc3)cc2)s1	.	-6%	-2	-12
COc1ccc2c(c1)CCc1cnc(N)nc1-2	29%	4%	12*	19
CC(C)(C)C(=O)Cn1c(=O)n(CCCCCC(=O)NCc2ccc3c(c2)OCO3)c(=O)c2sccc21	-12%	-6%	.	.
CCCNC(=O)COC(=O)/C=C/c1ccc(C)o1	8%	40µM*	2	-2
CC(=O)c1ccc(NC(=O)CSc2nccn2Cc2ccco2)cc1	39%	-9%	.	.
CCc1ccc(NC(=O)Nc2ccon2)cc1	76%	-3%	68*	62*
OCC1(Cc2ccccc2)CCN(Cc2ccc(-c3ccco3)cc2)CC1	?	32µM*	8	3
CCOC(=O)c1c(NC(=O)/C=C/c2ccc(C)cc2)sc(C(C)=O)c1C	-18%	-32%	.	.
Cc1ccc(Cn2cccc(NC(=O)c3ccco3)c2=O)cc1	14%	?	37*	92*
Clc1ccccc1CN1CCN(/N=C/C=C\c2ccco2)CC1	12%	50µM*	16*	69*
Cn1c(CCc2ccc(N)cc2)nc2ccccc21	17%	.	32*	60
CCc1c(C)sc(NC(=O)c2cc(-c3ccc(OC)cc3)on2)c1C#N	-12%	10%	.	.
COc1ccc(OCC(=O)OCC(=O)NC2CCCC2)cc1	-5%	.	.	.
SMILES	FMDV inh	Sm TGR inh	CHX counter	Shiga toxin inh
Clc1ccc(Cn2ncc3c(N4CCCCC4)ncnc32)c(Cl)c1	28µM*	6%	6	-13
O=C1CCCc2nc(N3CCc4ccccc43)ncc21	78%	-28%	38*	94*
CC(C)(C)c1ccc(C(=O)NCC(=O)OCC(=O)Nc2ccccc2[N+](=O)[O-])cc1	-20%	7%	41*	45*
Nc1c(N=Nc2ccccc2F)c(=O)[nH]n1-c1ccccc1	54%	14%	44*	63*
CCc1cccc(C)c1NC(=O)c1nc2ccccc2nc1N1CCCCC1	-28%	-6%	.	.
CCCc1ccc2oc(C(=O)N(Cc3ccncc3)CC3CCCO3)c(C)c2c1 (stereo not given)	17%	-16%	12*	20
Cc1ccc(-c2cc3ncc4c(n3n2)-c2cc(Cl)ccc2OC4)cc1	1%	-3%	.	.
COc1cccc(NC(=O)CSc2nnc(-c3ccco3)c(-c3ccco3)n2)c1	-8%	2.8µM*	-2	23
COc1ccccc1N1C(=O)CC(N2CCc3ccccc32)C1=O (stereo not given)	21%	-28%	10	27
Cc1ccc(NC(=O)CCc2c(C)nn(-c3ccc(N4CCOCC4)nn3)c2C)cc1C	8%	3%	20*	50*
Cc1c(C(=O)N(Cc2ccc(N(C)C)cc2)Cc2ccco2)oc2cc(Br)ccc12	-28%	3%	.	.
C[C@H]1C(=O)N(S(=O)(=O)c2ccc([N+](=O)[O-])cc2)[C@H]1c1ccc(F)cc1	.	.	-3	-7
COS(C)(=O)=O	-9%	.	.	.
COc1cccc(/C=N/Nc2c(Cl)cncc2Cl)c1O	20%	-3%	32*	84*
CC(NC(=S)Nc1ccc([N+](=O)[O-])cc1)c1ccncc1 (stereo not given)	-18%	45µM*	-3	-19
CCN(c1cccc(C)c1)S(=O)(=O)c1nnc(NC(=O)c2cccs2)s1	37%	10%	.	.
O=C(/C=C/c1ccccc1[N+](=O)[O-])NCc1ccc(Cl)cc1	-5%	.	-1	32
CC[n+]1c(-c2ccccc2)c2cc(N)ccc2c2ccc(N)cc21	40µM*	.	-14	-19
COc1ccc(Cl)cc1NC(=O)CSc1nc2c([nH]c3ccccc32)c(=O)n1-c1ccccc1	-25%	-10%	.	.
CCc1cc(C(=O)N2CCCC(C(=O)c3cccc(OC(C)C)c3)C2)n(C)n1 (stereo not given)	-27%	-31%	-2	18
O=C(Nc1ccc(Br)cc1)NC1CCCCCCC1	14%	1%	44*	137*
CCCCc1c(C)c2ccc(OCC(C)=O)cc2oc1=O	27%	-15%	30*	100*
Cc1[nH]n(-c2ccccc2)c(=O)c1C=Nc1cnc2ccccc2c1	-24%	-10%	-2	-18
O=C(/C=C/c1ccccc1Cl)NCc1ccccc1	62%	4%	29*	51*
Cc1ccc(S(=O)(=O)n2nc(OC(=O)c3cccc(F)c3)cc2N)cc1	16%	13µM*	-2	-5
SMILES	FMDV inh	Sm TGR inh	CHX counter	Shiga toxin inh
Cc1ccc(Cl)cc1NC(=O)N1CCC(CN2CCc3ccccc3C2)CC1	-2%	-7%	.	.
Cc1ccccc1NC(=O)/C(C#N)=C/c1ccc(Cl)cc1Cl	60%	0%	.	.
Cc1nc(Cl)cc(N/N=C/c2ccc(O)cc2O)n1	-13%	2%	44*	28*
COc1ccc(C(=O)c2c(C)oc3ccc(O)cc23)c(OC)c1	-32%	10%	9	27
CCCOC1CCCN(C(=O)c2cc(COc3c(F)cccc3F)on2)C1 (stereo not given)	51%	-12%	47*	93*
COc1cc2oc(=O)cc(-c3cccc(-c4ccc(C(C)=O)cc4)c3)c2c(OC)c1OC	.	.	39*	+
C/C(=N\NC(=S)NCCc1ccccc1)c1cccs1	-8%	4%	17*	24
O=C1CCCC2=C1C(c1ccco1)Nc1ccc3ccccc3c12 (stereo not given)	-8%	?	33*	45*
CCOC(=O)C(NC(=O)c1ccccc1F)(Nc1cc(C)on1)C(F)(F)F (stereo not given)	-10%	-18%	-1	-9
O=C(COC(=O)c1ccccc1C(=O)c1ccc(Cl)c([N+](=O)[O-])c1)NC1CC1	20µM*	22µM*	17	10
Cc1ccccc1Cn1c(=O)n(CCc2ccccc2)c(=O)c2sc3ccccc3c21	22%	-2%	.	.
CCCNC(=O)c1nnsc1S(=O)(=O)c1ccc(Cl)cc1	32µM*	0.32µM*	27*	30
CNCC(=O)Nc1ccc(OC(F)(F)F)cc1	-4%	3%	5	-7
COc1ccc(C(=O)N/N=C(\C)CC(=O)Nc2ccccn2)cc1OC	-1%	-7%	-6	1

Source: PubChem BioAssay (National Center for Advancing Translational Sciences (NCATS))
